Assay results as given in PubChem BioAssay.
The source made the active and inactive calls.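 How the source made its calls, unless noted: active means compounds whose cell count with miR-34 switched on is under 0.7 times the count with it off; inactive means the rest.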

What was measured:
[1] = viability loss with induced miR-34 in A549 – imaging, A549 dox-inducible miR-34, nuclei and caspase counts, primary screen (AID 1347080); settings: A549 miR-34 inducible, Hoechst nuclei count, 48 h
[2] = MELAS cybrid and Rieske KO viability enhancers – cell-based, MELAS cybrids, Rieske KO mouse fibroblasts, CellTiter-Glo, primary screen (AID 1508586;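 active means mean z-score across replicates of 1.96 or higher in either the MELAS or the Rieske mutant cell line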;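 further: z relative to plate mean and SD of compound and empty wells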); settings: low glucose
[3] = stronger effect = lower value, cell number ratio, induced over uninduced
[4] = measured here: relative caspase fold change +Dox/-Dox
[5] = measured here: total cells with miR-34 induction, stronger effect = lower value
[6] = measured here: total cells without miR-34 induction
[7] = MELAS cybrid survival, CellTiter-Glo 48 h, stronger effect = higher value
[8] = Rieske KO mouse fibroblast survival, CellTiter-Glo 72 h
Further: test concentration not given here.

| Structure (SMILES) | fold change [1, 3] | fold change [1, 4] | cell count [1, 5] | cell count [1, 6] | z-score [2, 7] | z-score [2, 8] |
| --- | --- | --- | --- | --- | --- | --- |
| CC1COC2=C1C(=O)C(=O)c1c2ccc2c1CCCC2(C)C (stereo not drawn) | 1.09 (inactive) | 0.507 | 2070 | 1890 | -0.382 (inactive) | -0.5 |
| OCC1OC(OCCc2ccc(O)cc2)C(O)C(O)C1O (stereo not drawn) | 0.962 (inactive) | 0.762 | 10000 | 10400 | -0.35 (inactive) | 0.467 |
| CCCCNc1ncc(C(=O)NCc2ccc(-n3ccnc3)cc2)c(NC2CCC(O)CC2)n1 (stereo not drawn) | 1.3 (inactive) | 0.249 | 2450 | 1880 | 5.49 (active) | -1.88 |
| CCC(=O)O[C@@]1(C(=O)CCl)C(C)C[C@H]2[C@@H]3CC(F)C4=CC(=O)C=C[C@]4(C)[C@]3(F)C(O)C[C@@]21C (stereo partly drawn) | 0.853 (inactive) | 0.626 | 4930 | 5780 | -0.347 (inactive) | -0.183 |
| CON=C(C(=O)N[C@@H]1C(=O)N2C(C(=O)O)=C(CSC(=O)c3ccco3)CS[C@H]12)c1csc(N)n1 | 0.943 (inactive) | 1.19 | 9660 | 10200 | -0.295 (inactive) | 0.108 |
| CC(NC(=O)C(Cc1ccccc1)NC(=O)OCc1ccccc1)C(=O)CF (stereo not drawn) | 0.911 (inactive) | 0.415 | 8780 | 9640 | -0.389 (inactive) | -0.551 |
| O=C(O)CCCN1CCC(OC(c2ccc(Cl)cc2)c2ccccn2)CC1 (stereo not drawn) | 0.967 (inactive) | 1.77 | 8100 | 8370 | 0.387 (inactive) | -0.496 |
| CC(C)(C)c1cc(C(=O)C(C#N)=NNc2cccc(Cl)c2)no1 | 0.873 (inactive) | 0.45 | 4320 | 4950 | -0.557 (inactive) | -3.22 |
| CCOC1OC(=O)CC1NC(=O)C1CCCN1C(=O)C(NC(=O)c1ccc(N)c(Cl)c1)C(C)(C)C (stereo not drawn) | 0.983 (inactive) | 0.559 | 8140 | 8280 | -0.153 (inactive) | 0.0351 |
| OCc1ccc(OC2OC(CO)C(O)C(O)C2O)cc1 (stereo not drawn) | 0.984 (inactive) | 0.233 | 8280 | 8420 | -0.247 (inactive) | -0.122 |
| CCC(C(C)O)n1ncn(-c2ccc(N3CCN(c4ccc(OCC5CO[C@@](Cn6cncn6)(c6ccc(F)cc6F)C5)cc4)CC3)cc2)c1=O (stereo partly drawn) | 1.04 (inactive) | 0.726 | 4300 | 4130 | -0.325 (inactive) | 0.236 |
| O=C(CCCCCCC(=O)Nc1ccc(C2OC(CSc3nc(-c4ccccc4)c(-c4ccccc4)o3)CC(c3ccc(CO)cc3)O2)cc1)NO (stereo not drawn) | 0.92 (inactive) | 0.644 | 6200 | 6750 | -0.366 (inactive) | 1.07 |
| CNC(C)C(=O)NC(C(=O)N1CCCC1C(=O)Nc1snnc1-c1ccccc1)C1CCCCC1 (stereo not drawn) | 0.982 (inactive) | 0.55 | 8360 | 8510 | -0.276 (inactive) | -0.145 |
| CC1(C)O[C@@H]2C[C@H]3[C@@H]4CCC5=CC(=O)C=C[C@]5(C)[C@@H]4C(O)C[C@]3(C)[C@@]2(C(=O)CO)O1 (stereo partly drawn) | 0.87 (inactive) | 1.16 | 5200 | 5970 | -0.511 (inactive) | -0.393 |
| CC(C)OC(=O)OCOP(=O)(COC(C)Cn1cnc2c(N)ncnc21)OCOC(=O)OC(C)C (stereo not drawn) | 0.941 (inactive) | 0.831 | 7870 | 8370 | -0.399 (inactive) | 0.463 |
| O=C(NN=Cc1ccc(O)c(O)c1)c1cc2ccccc2cc1O | 0.949 (inactive) | 0.497 | 8120 | 8550 | -0.481 (inactive) | 0.559 |
| CC1OC(OC2C(Oc3cc(O)c4c(c3)OC(c3ccc(O)cc3)CC4=O)OC(CO)C(O)C2O)C(O)C(O)C1O (stereo not drawn) | 1 (inactive) | 0.741 | 8310 | 8300 | -0.421 (inactive) | -0.0851 |
| CC(=O)c1cc([N+](=O)[O-])c(Sc2ccc(F)cc2F)s1 | 0.898 (inactive) | 0.374 | 8140 | 9060 | -0.42 (inactive) | 0.533 |
| COC1O[C@H]2O[C@@]3(C)CC[C@H]4[C@@H](C)CC[C@@H]([C@H]1C)[C@@]24OO3 (stereo partly drawn) | 0.86 (inactive) | 1.37 | 7410 | 8620 | -0.241 (inactive) | 0.578 |
| CC1COC(Nc2ccc3ncnc(Nc4ccc(OCc5nccs5)c(Cl)c4)c3c2)=N1 (stereo not drawn) | 0.841 (inactive) | 0.704 | 6940 | 8260 | 0.156 (inactive) | -0.466 |
| CC(C)(C)NC(=O)C1CC[C@H]2[C@@H]3CC[C@H]4NC(=O)C=C[C@]4(C)[C@@H]3CC[C@]12C (stereo partly drawn) | 1.03 (inactive) | 1.3 | 8400 | 8170 | -0.417 (inactive) | 0.72 |
| C=CCc1cccc(C=NNC(=O)CN2CCN(Cc3ccccc3)CC2)c1O | 0.992 (inactive) | 0.755 | 3820 | 3850 | -0.146 (inactive) | -1.03 |

| Structure (SMILES) | fold change [1, 3] | fold change [1, 4] | cell count [1, 5] | cell count [1, 6] | z-score [2, 7] | z-score [2, 8] |
| --- | --- | --- | --- | --- | --- | --- |
| CC(=O)OC1C[C@@H]2CC[C@@H]3[C@@H](CC[C@]4(C)C(OC(C)=O)C([N+]5(C)CCCCC5)C[C@@H]34)[C@@]2(C)CC1[N+]1(C)CCCCC1 (stereo partly drawn) | 0.982 (inactive) | 0.749 | 10400 | 10600 | -0.344 (inactive) | 0.747 |
| Cn1c(=O)cc(N2CCCC(N)C2)n(Cc2ccccc2C#N)c1=O (stereo not drawn) | 0.958 (inactive) | 0.837 | 8510 | 8880 | -0.12 (inactive) | -0.0809 |
| Cc1[nH]c2ccccc2c1C1=C(NCCc2ccc(F)cc2)C(=O)N(C)C1=O | 0.916 (inactive) | 0.466 | 2210 | 2410 | -0.365 (inactive) | 1.08 |
| O=C(c1cn(Cc2cncn2Cc2ccc(Br)cc2)cc1-c1cccc2ccccc12)N1CCOCC1 | 0.999 (inactive) | 0.553 | 3260 | 3270 | -0.128 (inactive) | -1.26 |
| C=CC(C)(O)CCC1[C@@]2(C)CCCC(C)(C)C2CC[C@@]1(C)O (stereo partly drawn) | 0.916 (inactive) | 0.879 | 8210 | 8970 | -0.292 (inactive) | -0.0842 |
| COC1C[C@H]2CCC(C)[C@@](O)(O2)C(=O)C(=O)N2CCCC[C@H]2C(=O)OC(C(C)CC2CCC(OC(=O)C(C)(CO)CO)C(OC)C2)CC(=O)C(C)C=C(C)C(O)C(OC)C(=O)C(C)CC(C)C=CC=CC=C1C (stereo partly drawn) | 1.08 (inactive) | 0.974 | 3980 | 3690 | 0.432 (inactive) | 0.402 |
| CC(NC(=O)C(C#N)=Cc1cccc(Br)n1)c1ccccc1 (stereo not drawn) | 1.21 (inactive) | 0.817 | 1620 | 1340 | 0.502 (inactive) | 0.371 |
| O=C(O)C1OC(Oc2cc3oc(-c4ccccc4)cc(=O)c3c(O)c2O)C(O)C(O)C1O (stereo not drawn) | 0.916 (inactive) | 1.12 | 7800 | 8520 | -0.174 (inactive) | 0.279 |
| CC1(C)SC2C(NC(=O)C(NC(=O)N3CCNC3=O)c3ccccc3)C(=O)N2C1C(=O)O (stereo not drawn) | 0.905 (inactive) | 1.06 | 8030 | 8880 | -0.162 (inactive) | -0.16 |
| CC(C)CN(C[C@H](O)[C@@H](Cc1ccccc1)NC(=O)O[C@@H]1CO[C@H]2OCC[C@H]21)S(=O)(=O)c1ccc(N)cc1 | 0.938 (inactive) | 0.791 | 7440 | 7930 | -0.364 (inactive) | 0.28 |
| COc1ccc(CCc2nc3cc(-c4c(C)noc4C)ccc3n2CC(C)N2CCOCC2)cc1Cl (stereo not drawn) | 0.88 (inactive) | 0.277 | 7240 | 8230 | -0.0999 (inactive) | -1.46 |
| O=C(O)c1ccc(C=C2SC(=S)N(c3cccc(C(F)(F)F)c3)C2=O)cc1 | 0.824 (inactive) | 0.518 | 6780 | 8220 | -0.207 (inactive) | -3.49 |
| C=C1CCC(O)CC1=CC=C1CCC[C@]2(C)C(C(C)CCCC(C)C)CC[C@@H]12 (stereo partly drawn) | 0.915 (inactive) | 0.845 | 8000 | 8740 | -0.279 (inactive) | -0.0631 |
| O=C(O)c1cc(I)ccc1NC(=O)C(Cc1ccccc1)NCc1ccccc1 (stereo not drawn) | 0.835 (inactive) | 0.632 | 8450 | 10100 | -0.035 (inactive) | 1.09 |
| CCN=C1N[C@@H]2C(O)C(O)C(CO)O[C@@H]2S1 (stereo partly drawn) | 0.935 (inactive) | 0.487 | 8710 | 9320 | -0.533 (inactive) | -0.988 |
| COc1cc(C2c3cc4c(cc3C(O[C@@H]3O[C@@H]5COC(C)O[C@H]5C(O)C3O)[C@H]3COC(=O)[C@H]23)OCO4)cc(OC)c1O (stereo partly drawn) | 0.94 (inactive) | 1.28 | 2100 | 2240 | -0.7 (inactive) | -0.559 |
| CC1(C)C(O[C@H]2OC(C(=O)O)C(O)C(O)C2O[C@@H]2OC(C(=O)O)C(O)C(O)C2O)CC[C@@]2(C)[C@H]3C(=O)C=C4[C@@H]5C[C@@](C)(C(=O)O)CC[C@]5(C)CC[C@@]4(C)[C@]3(C)CC[C@@H]12 (stereo partly drawn) | 0.946 (inactive) | 0.91 | 7600 | 8030 | -0.278 (inactive) | -0.114 |
| CC1=C(CC(=O)O)c2cc(F)ccc2C1=Cc1ccc(S(C)=O)cc1 (stereo not drawn) | 0.878 (inactive) | 0.667 | 7920 | 9010 | -0.193 (inactive) | 0.691 |
| CC1CC(C(=O)O)C2CC[C@]3(C)C(=CC[C@H]4[C@@]5(C)CCC(O)C(C)(C)[C@@H]5CC[C@]43C)[C@H]2C1C (stereo partly drawn) | 0.867 (inactive) | 0.88 | 8220 | 9470 | -0.234 (inactive) | 0.804 |
| CC1OC(OCC2OC(Oc3c(-c4ccc(OCCO)c(OCCO)c4)oc4cc(OCCO)cc(O)c4c3=O)C(O)C(O)C2O)C(O)C(O)C1O (stereo not drawn) | 0.984 (inactive) | 0.465 | 7700 | 7830 | -0.513 (inactive) | -0.15 |
| Cc1ccc(C2OC(CO)C(O)C(O)C2O)cc1Cc1ccc(-c2ccc(F)cc2)s1 (stereo not drawn) | 0.902 (inactive) | 0.772 | 9160 | 10100 | -0.448 (inactive) | 0.478 |
